{"source": "PubChem BioAssay", "note": "Inconclusive results are not listed. Active and inactive are the calls of the source. Unless noted, no cut-off is given here; in the data, nearly all actives have AC50 up to about 27 µM."}
{"assay": "growth inhibition of DIPG glioma cells, dose response, cell-based, JHH-DIPG-1, MIPE4.0, CellTiter-Glo, qHTS (AID 1347062)", "conditions": "JHH-DIPG-1 viability, CellTiter-Glo ATP luminescence"}
{"smiles": "COC(=O)[C@H](c1ccccc1Cl)N1CCc2sccc2C1", "outcome": "inactive"}
{"smiles": "CS(=O)(=O)c1ccc(C2=C(c3ccccc3)C(=O)OC2)cc1", "outcome": "inactive"}
{"smiles": "CN(C)c1nc(N(C)C)nc(N(C)C)n1", "outcome": "inactive"}
{"smiles": "CC1=C(/C=C/C(C)=C/C=C/C(C)=C\\C(=O)O)C(C)(C)CCC1", "outcome": "inactive"}
{"smiles": "CCc1ccc(CCOc2ccc(CC3SC(=O)NC3=O)cc2)nc1", "note": "(centres undefined)", "outcome": "inactive"}
{"smiles": "CC(C(=O)O)c1ccc(-c2ccccc2)c(F)c1", "note": "(centres undefined)", "outcome": "inactive"}
{"smiles": "CC[C@H]1OC(=O)[C@H](C)[C@@H](O[C@H]2C[C@@](C)(OC)[C@@H](O)[C@H](C)O2)[C@H](C)[C@@H](O[C@@H]2O[C@H](C)C[C@H](N(C)C)[C@H]2O)[C@](C)(OC)C[C@@H](C)C(=O)[C@H](C)[C@@H](O)[C@]1(C)O", "outcome": "inactive"}
{"smiles": "C[C@H]1COc2c(N3CCN(C)CC3)c(F)cc3c(=O)c(C(=O)O)cn1c23", "outcome": "inactive"}
{"smiles": "O=c1ccc2ccc(O)c(O)c2o1", "outcome": "inactive"}
{"assay": "growth inhibition of DIPG glioma cells, dose response, cell-based, SU-DIPG-IV, MIPE4.0, CellTiter-Glo, qHTS (AID 1347063; cut-off not given, nearly all actives have AC50 up to about 30 µM;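 note: compound exposure lasted 48 hours before the viability readout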)", "conditions": "SU-DIPG-IV viability, CellTiter-Glo ATP luminescence"}
{"smiles": "COc1ccc(/C=C/C(=O)Nc2ccccc2C(=O)O)cc1OC", "outcome": "inactive"}
{"smiles": "COC(=O)[C@H](c1ccccc1Cl)N1CCc2sccc2C1", "outcome": "inactive"}
{"smiles": "CS(=O)(=O)c1ccc(C2=C(c3ccccc3)C(=O)OC2)cc1", "outcome": "inactive"}
{"smiles": "CN(C)c1nc(N(C)C)nc(N(C)C)n1", "outcome": "inactive"}
{"smiles": "CC[C@H]1OC(=O)[C@H](C)[C@@H](O[C@H]2C[C@@](C)(OC)[C@@H](O)[C@H](C)O2)[C@H](C)[C@@H](O[C@@H]2O[C@H](C)C[C@H](N(C)C)[C@H]2O)[C@](C)(OC)C[C@@H](C)C(=O)[C@H](C)[C@@H](O)[C@]1(C)O", "outcome": "inactive"}
{"smiles": "C[C@H]1COc2c(N3CCN(C)CC3)c(F)cc3c(=O)c(C(=O)O)cn1c23", "outcome": "inactive"}
{"assay": "growth inhibition of DIPG glioma cells, dose response, cell-based, SU-DIPG-XIII, MIPE5.0, CellTiter-Glo, qHTS (AID 1347064; cut-off not given, nearly all actives have AC50 up to about 23 µM)", "conditions": "SU-DIPG-XIII viability, CellTiter-Glo ATP luminescence"}
{"smiles": "COc1ccc(/C=C/C(=O)Nc2ccccc2C(=O)O)cc1OC", "outcome": "inactive"}
{"smiles": "COC(=O)[C@H](c1ccccc1Cl)N1CCc2sccc2C1", "outcome": "inactive"}
{"smiles": "CS(=O)(=O)c1ccc(C2=C(c3ccccc3)C(=O)OC2)cc1", "outcome": "inactive"}
{"smiles": "CN(C)c1nc(N(C)C)nc(N(C)C)n1", "outcome": "inactive"}
{"smiles": "CC1=C(/C=C/C(C)=C/C=C/C(C)=C\\C(=O)O)C(C)(C)CCC1", "outcome": "inactive"}
{"smiles": "CCc1ccc(CCOc2ccc(CC3SC(=O)NC3=O)cc2)nc1", "note": "(centres undefined)", "outcome": "inactive"}
{"smiles": "CC(C(=O)O)c1ccc(-c2ccccc2)c(F)c1", "note": "(centres undefined)", "outcome": "inactive"}
{"smiles": "C[C@H]1COc2c(N3CCN(C)CC3)c(F)cc3c(=O)c(C(=O)O)cn1c23", "outcome": "inactive"}
{"smiles": "Nc1ncnc2c1ncn2[C@@H]1O[C@H](CO)[C@@H](O)[C@@H]1O", "outcome": "inactive"}
